5 compounds from PubChem BioAssay can be followed below.

Calls of active or inactive are those of the source. Unless noted, no rule for the calls is given here.

The subject of experiment [1] is Wnt5a (protein binding on small-molecule microarray). In words: Wnt5a binders on small-molecule microarray, primary screen, biophysical, 635/667 nm fluorescence (AID 1142).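 Also: fluorescence read at 667 nm with signal to noise per printed feature.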 The conditions noted are these: 635 nm fluorescence, higher = more signal.
A short description of experiment [2]: cell viability in Huh7 cells, primary screen, cytotoxicity control for HCV replication inhibitor project, CellTiter-Glo luminescence, basal, 48 h (AID 1143).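 Also: Huh7 hepatoma cells carrying a hepatitis C replication reporter with no stimulus; test concentration not given here.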 The conditions noted are these: Huh7 HCV replicon, higher = more signal, called active from +8 up or from −8 down. Background: ATP-based viability assays read luminescence as a measure of living cells.
A short description of experiment [3]: P. aeruginosa biofilm formation inhibitors, primary screen, PAO1 strain, BacTiter-Glo luminescence, LB-PBS (AID 1144). Particulars: 12 h, higher = more signal.
Experiment [4] is described as follows: CREB reporter modulators without forskolin, primary screen, cell-based, PC12, CRE-LacZ reporter, unstimulated (AID 1145). Particulars: no forskolin, luminescence, 4.5 h, higher = more signal, called active from +8 up or from −8 down.
The nature of experiment [5]: CREB reporter modulators under forskolin, primary screen, cell-based, PC12, CRE-LacZ reporter, forskolin-stimulated (AID 1146).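 Also: PC12 cells with 6xCRE LacZ reporter stimulated by forskolin 10 µM; beta-galactosidase reporter signal reflecting CREB driven transcription.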 Particulars: luminescence, 4.5 h, higher = more signal, called active from +8 up or from −8 down.
The target in experiment [6] is Streptavidin (Streptomyces avidinii) (UniProt P22629). In words: streptavidin binders on small-molecule microarray, primary screen, artefact control for SMM compound annotation, biophysical, 635/667 nm fluorescence (AID 1147).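 Also: signal reflects streptavidin binding to arrayed compounds as a control protein.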 Particulars: streptavidin binding, higher = more signal.
Sequence of Streptavidin (Streptomyces avidinii) (P22629 whole entry, looked up): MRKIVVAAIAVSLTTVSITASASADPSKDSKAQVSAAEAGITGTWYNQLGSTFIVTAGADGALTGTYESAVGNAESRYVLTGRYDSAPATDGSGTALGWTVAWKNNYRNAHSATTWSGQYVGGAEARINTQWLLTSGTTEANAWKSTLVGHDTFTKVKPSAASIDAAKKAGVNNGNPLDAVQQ
A short description of experiment [7]: small-molecule binders of probe aInhba, primary screen, biochemical, small-molecule microarray, 635/667 nm fluorescence (AID 1148).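 Also: score merges 667nm spot fluorescence with signal-to-noise for antibody binding to printed compounds.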 Particulars: higher = more signal.
The target in experiment [8] is Torsin-1A (Homo sapiens) (UniProt O14656). The experiment in a line: torsin A binders from cell lysate, primary screen, small-molecule microarray, wild-type, 635/667 nm (AID 1149). Particulars: COS7 hTOR1A-WT lysate, 635 nm fluorescence, higher = more signal.
Sequence of Torsin-1A (Homo sapiens) (O14656 whole entry, looked up): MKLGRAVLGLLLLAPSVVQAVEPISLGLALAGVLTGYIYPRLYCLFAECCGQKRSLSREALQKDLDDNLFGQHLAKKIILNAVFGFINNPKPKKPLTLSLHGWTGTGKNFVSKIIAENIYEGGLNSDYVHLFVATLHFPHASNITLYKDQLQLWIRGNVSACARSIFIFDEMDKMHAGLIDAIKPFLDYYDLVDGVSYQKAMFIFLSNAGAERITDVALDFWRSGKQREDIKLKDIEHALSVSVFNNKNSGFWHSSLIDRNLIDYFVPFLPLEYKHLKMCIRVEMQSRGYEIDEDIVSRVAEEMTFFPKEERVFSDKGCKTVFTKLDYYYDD
For experiment [9] the target is unchanged. In words: small-molecule binders of mutant TOR1A in lysate, primary screen, cell lysate, small-molecule microarray, COS7 lysate, 635/667 nm fluorescence (AID 1150).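 Also: score pools 667 nm emission and signal to noise measuring lysate protein binding.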 Particulars: COS7 hTOR1A mutant lysate, 635 nm fluorescence, higher = more signal.
Experiment [10] deals with Sonic hedgehog protein (Shh). The experiment in a line: small-molecule binders of Shh protein, primary screen, biochemical, small-molecule microarray, 635/667 nm fluorescence (AID 1151).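 Also: Shh protein binding to compounds spotted on small-molecule microarray slides; score combines spot fluorescence intensity with signal-to-noise across triplicate slides.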 Particulars: small-molecule microarray binding, 635 nm fluorescence; higher = more signal.
Experiment [11] can be described thus: E. coli DRC41 culture turbidity changes, primary screen, E. coli filamentation inducer project, strain DRC41, OD650, 48 h (AID 1152).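 Also: E. coli MC1000 strain DRC41 lacking acrAB efflux pump and sulA.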 The conditions noted are these: E. coli DRC41 (acrAB sulA), higher = more signal, called active from +8 up or from −8 down.
Experiment [12] can be described thus: small-molecule binders of probe aLefty1, primary screen, biochemical, small-molecule microarray, 635/667 nm fluorescence (AID 1153).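 Also: score merges spot fluorescence with signal-to-noise ratio from the scanned slide images.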 The conditions noted are these: higher = more signal.
Experiment [13] can be described thus: PSAC antagonists in infected red cells, primary screen, cell-based, P. falciparum Indochina, OD700, 1 h (AID 1154). The conditions noted are these: P. falciparum Indochina infected RBC osmotic lysis, higher = more signal, called active from +8 up or from −8 down.
A short description of experiment [14]: PSAC antagonists in infected red cells, primary screen, cell-based, P. falciparum Indochina, OD700, 2 h (AID 1155).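 Also: lysis reports solute entry through the parasite surface anion channel PSAC; channel blockers reduce lysis of infected cells.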 The conditions noted are these: P. falciparum Indochina infected erythrocytes, osmotic lysis OD700; higher = more signal, called active from +8 up or from −8 down.
A short description of experiment [15]: osmotic lysis modulators in infected erythrocytes, primary screen, PSAC antagonist project, cell-based, P. falciparum Indochina, OD700, 3 h (AID 1156). Particulars: higher = more signal, called active from +8 up or from −8 down.
Experiment [16] can be described thus: PSAC antagonists in infected red cells, primary screen, cell-based, P. falciparum Indochina, OD700, 18 h (AID 1157). Particulars: P. falciparum Indochina infected erythrocytes, osmotic lysis OD700, 18 h; higher = more signal, called active from +8 up or from −8 down.
A short description of experiment [17]: modulators of S6 phosphorylation in cells, primary screen, cell-based, A549, cytoblot, luminescence, serum-stimulated (AID 1158).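 Also: serum-stimulated A549 lung adenocarcinoma cells; signal is phosphorylated S6 detected by cytoblot immunostaining with HRP secondary.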 Particulars: A549 phospho-S6 cytoblot, 5 h, higher = more signal.
The target of experiment [18] is NADPH oxidase 2 (Homo sapiens) (UniProt P04839). The experiment in a line: NOX2-dependent H2O2 signal modulators, primary screen, NOX inhibitor project, cell-based, HEK293-NOX2, PMA-stimulated, Amplex Red fluorescence (AID 1159). Also: test concentration not given here. The conditions noted are these: 45 min, higher = more signal, called active from +8 up or from −8 down.
Sequence of NADPH oxidase 2 (Homo sapiens) (P04839 whole entry, looked up): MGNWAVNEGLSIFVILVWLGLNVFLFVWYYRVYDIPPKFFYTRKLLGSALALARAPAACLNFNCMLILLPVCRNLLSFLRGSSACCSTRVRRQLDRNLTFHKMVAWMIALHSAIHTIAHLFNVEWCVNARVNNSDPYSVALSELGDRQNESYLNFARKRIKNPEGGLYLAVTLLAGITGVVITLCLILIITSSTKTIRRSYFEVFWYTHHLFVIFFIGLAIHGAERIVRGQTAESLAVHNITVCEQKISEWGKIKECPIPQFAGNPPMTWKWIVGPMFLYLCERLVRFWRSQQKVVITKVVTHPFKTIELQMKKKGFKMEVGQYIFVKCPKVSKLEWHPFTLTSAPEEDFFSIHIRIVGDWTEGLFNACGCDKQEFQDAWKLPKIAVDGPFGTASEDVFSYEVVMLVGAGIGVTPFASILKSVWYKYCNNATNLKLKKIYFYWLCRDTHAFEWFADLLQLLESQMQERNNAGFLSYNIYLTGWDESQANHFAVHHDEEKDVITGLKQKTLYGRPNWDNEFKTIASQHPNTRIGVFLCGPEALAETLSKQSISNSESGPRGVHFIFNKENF
Experiment [19] concerns the target NADPH oxidase 4 (Homo sapiens) (UniProt Q9NPH5). The experiment in a line: NOX4-dependent H2O2 signal modulators, primary screen, NOX inhibitor project, cell-based, HEK293-NOX4, tetracycline-induced, Amplex Red fluorescence (AID 1160). The conditions noted are these: 45 min, higher = more signal, called active from +8 up or from −8 down.
The target of experiment [20] is NADPH oxidase 5 (Homo sapiens) (UniProt Q96PH1). In words: NOX5-dependent H2O2 signal modulators, primary screen, NOX inhibitor project, cell-based, HEK293-NOX5, Amplex Red fluorescence (AID 1161). The conditions noted are these: HEK293-NOX5, ionomycin, 45 min, higher = more signal.
Sequence of NADPH oxidase 5 (Homo sapiens) (Q96PH1 whole entry, looked up): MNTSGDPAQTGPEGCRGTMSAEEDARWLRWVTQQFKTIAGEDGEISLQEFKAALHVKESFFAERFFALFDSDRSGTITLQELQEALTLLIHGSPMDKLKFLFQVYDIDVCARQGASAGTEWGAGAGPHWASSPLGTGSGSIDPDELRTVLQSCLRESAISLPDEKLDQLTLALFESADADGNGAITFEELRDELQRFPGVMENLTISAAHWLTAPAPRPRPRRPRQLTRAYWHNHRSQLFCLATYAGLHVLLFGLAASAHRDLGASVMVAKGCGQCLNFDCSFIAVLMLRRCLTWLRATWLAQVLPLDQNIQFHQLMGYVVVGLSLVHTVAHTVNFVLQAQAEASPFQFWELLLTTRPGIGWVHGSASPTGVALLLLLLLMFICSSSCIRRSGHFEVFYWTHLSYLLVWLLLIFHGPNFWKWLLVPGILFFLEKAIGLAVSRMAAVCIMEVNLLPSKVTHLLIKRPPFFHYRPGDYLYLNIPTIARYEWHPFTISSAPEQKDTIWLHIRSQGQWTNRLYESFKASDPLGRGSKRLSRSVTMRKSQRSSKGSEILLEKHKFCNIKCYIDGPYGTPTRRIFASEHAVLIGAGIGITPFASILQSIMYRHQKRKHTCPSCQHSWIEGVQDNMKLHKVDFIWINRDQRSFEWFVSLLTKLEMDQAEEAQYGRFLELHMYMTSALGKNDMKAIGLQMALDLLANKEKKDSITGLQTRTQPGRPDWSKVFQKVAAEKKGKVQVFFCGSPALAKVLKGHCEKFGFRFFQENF

Sequence of NADPH oxidase 4 (Homo sapiens) (Q9NPH5 whole entry, looked up): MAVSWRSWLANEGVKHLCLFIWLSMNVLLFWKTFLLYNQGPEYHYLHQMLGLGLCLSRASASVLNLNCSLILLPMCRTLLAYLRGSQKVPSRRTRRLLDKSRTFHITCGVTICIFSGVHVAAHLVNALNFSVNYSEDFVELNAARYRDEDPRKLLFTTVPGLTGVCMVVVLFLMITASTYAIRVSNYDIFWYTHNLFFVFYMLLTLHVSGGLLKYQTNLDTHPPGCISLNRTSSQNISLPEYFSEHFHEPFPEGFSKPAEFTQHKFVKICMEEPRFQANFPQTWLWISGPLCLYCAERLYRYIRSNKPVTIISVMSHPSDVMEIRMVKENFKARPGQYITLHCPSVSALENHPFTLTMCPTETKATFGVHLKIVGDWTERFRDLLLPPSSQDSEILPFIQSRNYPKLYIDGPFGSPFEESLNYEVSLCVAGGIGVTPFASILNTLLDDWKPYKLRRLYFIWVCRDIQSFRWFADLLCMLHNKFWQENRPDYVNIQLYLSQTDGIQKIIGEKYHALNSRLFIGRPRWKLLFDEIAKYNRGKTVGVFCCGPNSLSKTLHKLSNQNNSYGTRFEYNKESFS

Take `C#CCCCON=C1C[C@@H](O)[C@@H](O)[C@@H]2[C@@H]3C(=O)N(c4cccc(Oc5ccccc5)c4)C(=O)[C@@H]3CC[C@@H]12`: the composite z-score was 0.0741 in experiment [1]; 0.766 in experiment [6]; -0.128 in [7]; -0.0313 with Torsin-1A (Homo sapiens) [8]; 0.112 with Torsin-1A (Homo sapiens) [9]; 0.277 in experiment [10]. Further, in experiment [12], the composite z-score is -0.0929. Further, the z-score is 0.317 (inactive) in experiment [2]; 0.000705 (inactive) in [3]; 2.16 (inactive) in [4]; 0.427 (inactive) in experiment [5]; -0.164 (inactive) in [11]; 2.87 (inactive) in experiment [13]. Moreover, the z-score in experiment [14] was 1.29 (inactive); in [15], 1.24 (inactive); in [16], 0.354 (inactive); in [17], -0.512; in experiment [18], -2.13 (inactive); in experiment [19] it was -0.598 (inactive). In experiment [20], this compound yielded a z-score of -0.786.

In the case of `C=COC[C@H]1CN2[C@@H](CC[C@@H](C)[C@@H]2c2ccc(Br)cc2)C(=O)O1`, the composite z-score in experiment [1] is 0.52; in experiment [6], -0.0488; in experiment [7] it was 0.027; in the experiment with Torsin-1A (Homo sapiens) [8], 0.594; with Torsin-1A (Homo sapiens) [9], 0.0658; in [10] it was 1.2. The compound also registered a composite z-score in experiment [12] of 0.0402. Further, the z-score was -0.443 (inactive) in experiment [2]; -1.13 (inactive) in [3]; 1.59 (inactive) in [4]; -0.212 (inactive) in [5]; -1.63 (inactive) in experiment [11]; -0.591 (inactive) in [13]. Moreover, the z-score in experiment [14] was -2.06 (inactive); in experiment [15], -0.655 (inactive); in experiment [16], -1.99 (inactive); in experiment [17], 1.54; in [18] it was -0.427 (inactive); in experiment [19] it was 0.102 (inactive). The z-score in [20] was determined as 0.574.

As to `COC(=O)C1(C)C=C2C(=C(c3ccccc3)C(=O)C2C)CN1` (stereo not given), the composite z-score in experiment [1] is 0.0106; in [6] it was -0.153; in [7] it was 0.12; with Torsin-1A (Homo sapiens) [8], -0.366; with Torsin-1A (Homo sapiens) [9], -0.367; in experiment [10], -0.593. In experiment [12], the composite z-score stood at 0.22. Also, the z-score in [2] was -0.266 (inactive); in experiment [3], -0.426 (inactive); in experiment [4], 0.593 (inactive); in [5], -0.0287 (inactive); in experiment [11], -1.47 (inactive); in experiment [13], 0.585 (inactive). For the same compound, the z-score in experiment [14] was 0.196 (inactive); in experiment [15], 0.745 (inactive); in [16], 0.543 (inactive); in experiment [17], -0.387; in experiment [18] it was 0.512 (inactive); in experiment [19] it was -2.49 (inactive). The compound further yielded a z-score in experiment [20] of -2.34.

With `Cc1ccc(S[C@]2(C(=O)O)CC(=O)N(Cc3ccccc3)[C@@H]2c2ccc(CO)cc2I)cc1`, the composite z-score is -0.405 in experiment [1]; 0.556 in experiment [6]; -0.0963 in [7]; -0.995 in the experiment with Torsin-1A (Homo sapiens) [8]; -0.604 in the experiment with Torsin-1A (Homo sapiens) [9]; -0.41 in [10]. For the same compound, the composite z-score in experiment [12] was determined as 0.157. For the same compound, the z-score is -1.32 (inactive) in experiment [2]; 0.116 (inactive) in experiment [3]; 1.97 (inactive) in [4]; 1.63 (inactive) in experiment [5]; -0.308 (inactive) in experiment [11]; 13.9 (active) in experiment [13]. Further, the z-score was 2.07 (inactive) in [14]; 1.47 (inactive) in [15]; 0.842 (inactive) in experiment [16]; -0.31 in experiment [17]; 1.71 (inactive) in [18]; -2.26 (inactive) in experiment [19]. The compound also gave a z-score in experiment [20] of 0.38.

Turning to `CC(=O)OC[C@H]1O[C@H](CCON=C[C@@H](C)[C@H](OCc2ccccc2)C(C)C)C=C[C@@H]1OC(C)=O`, the composite z-score in experiment [1] was -0.0629; in experiment [6], 0.133; in [7] it was -0.199; with Torsin-1A (Homo sapiens) [8], 0.658; in the experiment with Torsin-1A (Homo sapiens) [9], 0.284; in experiment [10] it was 0.372. The composite z-score in experiment [12] was -0.313. The z-score in [2] is -0.305 (inactive); in experiment [3], 0.0966 (inactive); in experiment [4], 1.16 (inactive); in experiment [5], 0.598 (inactive); in experiment [11], -2.02 (inactive); in experiment [13] it was 1.25 (inactive). The z-score in experiment [14] was 0.412 (inactive); in [15], 1.01 (inactive); in experiment [16] it was 0.367 (inactive); in experiment [17], -0.297; in [18], -0.953 (inactive); in [19], -0.218 (inactive). Also, the z-score in experiment [20] was -2.17.
